# Test results reported in the supplement of paper PMC8728848.
# The sample as a whole holds a higher share of the strongest signals than the screen did.
# B1: Epa1-NP-mutant-Y228A (Candida glabrata), Q6VBJ0 (protein)
# chain: MILNPALFLNKCVCIYTTLILLLLTNGGYATSSNDISLASKDPTTFPLGCSPDITTPKKGLSMELYSYDFRKKGSYPCWDAAYLDPNYPRTGYKSHRLLAKVDGVTGNINFYYHATKGCTPQLGHLPASYNYPKPLTMTNFTMLLYGYFRPKVTGFHTFTISADDLLFVNFGAGNAFDCCRRDSSADHFGNYQAYAIWGSKTAKDELTVHLDAGVYYPIRLFYNNREADGALSFTFKTESNENTVSDFSEYFFSLDDTEEGCPGLISYDSSCASVKTSKIIGIDYHTETPNENLVPITKTIYHLGIPCTGTTTTPLCGSGFYDPLANKCVTINTSSTSSVTKTTSHTTSKEVSFHSSISSQKTLIPKSIPSPYGPIKSQSIPTEMETSSEISSSEYAFSDVISTPSHSPYTKKHSSLNSSSYTSTVIHSLTSYSISQGIFSTSLSEQNITSKSSTDKFSTATSMSNNITQSSIIISQFSTNNENYTTTSMHTSSDKISTETLNNSISTTTSILFSNSSTILKNNTTIISSDKDTHYHPVNPTIVCSTNKTEIICASITQPSISNSNNHWSSSVLKFNSTTVRSTLPSSAGSNETSINVPFSSSTESNTSTSSTSTSNSKMVRSTLPSSAGSNETSISVPFSSSTESNTSTSSTSTSNSKMVRSTLPSSAGSNETSINVPFSSSTESNTSTSSTSTSNSKTVRSTPFSSAGIIMTSLSQRNNKSASSYASSNSKCYNTADSCRKVHSTPSYLLTSSYTSEGVDYDCSLVSTKLKINDTNCVNNKHTTKSCLKTSVTTTIPTLEIKTARKSSSNTIGLHSYPTSSPNKSISSAPIIGYISSFKTIKTASPSYQTSDLTTITTITSLNNPGSTAVENTHESNDKSRKTSSNDISSKHSVIKETKDAVESSNKSHQTNTLKCSSIIIASSSHNSYESLGGTTLTLTLSKVYSPQNNDTLPFLEISEVNPSRTVLPESSKMMQYLTSTEERNKTARNTIATNIVSISTFHFEGEGNAIRMGYTQLLLMLIGIIVMNIGT
# Tests used:
# Experiment in all cases: glycan array binding signal (z-score within array); higher = stronger binding
# Conditions in all cases: glycan notation: IUPAC condensed, linker removed; mutation: Y228A
# [1] = target: Gal(b1-4)GlcNAc(b1-6)Gal(b1-4)GlcNAc
# Summary of the method: (§1)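 Glycan array data came from 3228 arrays in the Consortium for Functional Glycomics database, and only arrays with an available protein sequence were kept. Glycan names were put into IUPAC-condensed notation, and columns mapping to the same glycan were averaged. The binding signal is a within-array Z-score, averaged across arrays of one protein sequence run at different concentrations or buffers and across linkers. A negative Z-score can be read as non-binding.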
# [2] = target: Gal(b1-4)GlcNAc(b1-6)[Gal(b1-4)GlcNAc(b1-3)]GalNAc
# Summary of the method: as §1
# Gal3S(b1-3)GalNAc = target: Gal3S(b1-3)GalNAc
# Summary of the method: as §1
# Gal3S4S(b1-4)GlcNAc = target: Gal3S4S(b1-4)GlcNAc
# Summary of the method: as §1
# Gal4S6S(b1-4)GlcNAc = target: Gal4S6S(b1-4)GlcNAc
# Summary of the method: as §1
# Gal6S(b1-3)GlcNAc6S = target: Gal6S(b1-3)GlcNAc6S
# Summary of the method: as §1
# Gal6S(b1-4)Glc6S = target: Gal6S(b1-4)Glc6S
# Summary of the method: as §1
# [3] = target: GalNAc(b1-3)Gal(a1-4)Gal(b1-4)GlcNAc
# Summary of the method: as §1
# GalNAc3S(b1-4)GlcNAc = target: GalNAc3S(b1-4)GlcNAc
# Summary of the method: as §1
# Glc(b1-4)Glc = target: Glc(b1-4)Glc
# Summary of the method: as §1
# [4] = target: GlcA3S(b1-3)Gal(b1-4)GlcNAc(b1-2)Man
# Summary of the method: as §1
# [5] = target: GlcNAc(b1-2)[GlcNAc(b1-6)]Man(a1-6)[GlcNAc(b1-2)Man(a1-3)]Man(b1-4)GlcNAc(b1-4)[Fuc(a1-6)]GlcNAc
# Summary of the method: as §1
# [6] = target: GlcNAc(b1-3)Gal(b1-4)GlcNAc(b1-3)Gal(b1-4)GlcNAc(b1-3)Gal(b1-4)GlcNAc(b1-2)Man(a1-3)[GlcNAc(b1-3)Gal(b1-4)GlcNAc(b1-3)Gal(b1-4)GlcNAc(b1-3)Gal(b1-4)GlcNAc(b1-2)Man(a1-6)]Man(b1-4)GlcNAc(b1-4)[Fuc(a1-6)]GlcNAc
# Summary of the method: as §1
# [7] = target: GlcNAc(b1-3)[GlcNAc(b1-6)]Gal(b1-4)GlcNAc
# Summary of the method: as §1
# [8] = target: GlcNAc(b1-3)[GlcNAc(b1-6)]GalNAc
# Summary of the method: as §1
# [9] = target: Man(a1-2)Man(a1-2)Man(a1-6)[Man(a1-3)]Man
# Summary of the method: as §1
# [10] = target: Man(a1-3)[Man(a1-6)]Man(a1-6)[Man(a1-3)]Man
# Summary of the method: as §1
# [11] = target: Neu5Ac(a2-3)Gal(b1-3)GlcNAc(b1-3)Gal(b1-3)GlcNAc
# Summary of the method: as §1
# [12] = target: Neu5Ac(a2-3)Gal(b1-3)[Neu5Ac(a2-6)]GlcNAc(b1-3)[Fuc(a1-3)[Gal(b1-4)]GlcNAc(b1-6)]Gal(b1-4)Glc
# Summary of the method: as §1
# [13] = target: Neu5Ac(a2-3)Gal(b1-4)GlcNAc(b1-2)Man(a1-3)[Neu5Ac(a2-6)Gal(b1-4)GlcNAc(b1-2)Man(a1-6)]Man(b1-4)GlcNAc(b1-4)GlcNAc
# Summary of the method: as §1
# [14] = target: Neu5Ac(a2-3)Gal(b1-4)GlcNAc(b1-3)Gal
# Summary of the method: as §1
# [15] = target: Neu5Ac(a2-3)Gal(b1-4)[Fuc(a1-3)]GlcNAc
# Summary of the method: as §1
# [16] = target: Neu5Ac(a2-6)Gal(b1-4)GlcNAc(b1-3)Gal(b1-4)GlcNAc(b1-3)Gal(b1-4)GlcNAc
# Summary of the method: as §1
# [17] = target: Neu5Gc(a2-3)Gal(b1-3)GlcNAc
# Summary of the method: as §1
# [18] = target: Neu5Gc(a2-3)Gal(b1-3)[Fuc(a1-4)]GlcNAc
# Summary of the method: as §1
binder,measurement,setting,value
B1,glycan array binding signal (z-score),[1],2.72
same,glycan array binding signal (z-score),[2],0.637
same,glycan array binding signal (z-score),Gal3S(b1-3)GalNAc,-0.153
same,glycan array binding signal (z-score),Gal3S4S(b1-4)GlcNAc,-0.259
same,glycan array binding signal (z-score),Gal4S6S(b1-4)GlcNAc,-0.16
same,glycan array binding signal (z-score),Gal6S(b1-3)GlcNAc6S,5.91
same,glycan array binding signal (z-score),Gal6S(b1-4)Glc6S,4.82
same,glycan array binding signal (z-score),[3],-0.145
same,glycan array binding signal (z-score),GalNAc3S(b1-4)GlcNAc,-0.321
same,glycan array binding signal (z-score),Glc(b1-4)Glc,-0.246
same,glycan array binding signal (z-score),[4],-0.24
same,glycan array binding signal (z-score),[5],0.217
same,glycan array binding signal (z-score),[6],-0.139
same,glycan array binding signal (z-score),[7],-0.235
same,glycan array binding signal (z-score),[8],-0.277
same,glycan array binding signal (z-score),[9],-0.127
same,glycan array binding signal (z-score),[10],-0.287
same,glycan array binding signal (z-score),[11],-0.295
same,glycan array binding signal (z-score),[12],-0.172
same,glycan array binding signal (z-score),[13],-0.237
same,glycan array binding signal (z-score),[14],-0.11
same,glycan array binding signal (z-score),[15],-0.209
same,glycan array binding signal (z-score),[16],-0.307
same,glycan array binding signal (z-score),[17],-0.069
same,glycan array binding signal (z-score),[18],-0.119
